A selection: hits, their analogues and other compounds. The true share with any hit is near 4%.
MITF act = activators of MITF-driven TRPM1 promoter reporter, primary screen, cell-based, SK-MEL-5, luciferase, single point. actives 0.75% (n = 300,000). SK-MEL-5 TRPM1-promoter luciferase, 24 h; % of positive control, neutral wells = 0. activation, % at 12.5 µM;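 active = mean activation of at least 80% with every replicate also reaching 80%; inconclusive = mean reaches 80% but some replicate falls short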
C2C12 statin = suppressors of statin myotoxicity in C2C12 myotubes, primary screen, cell-based, single point, plate reader; C2C12 myotubes + simvastatin, ATP luminescence, 48 h; scaled: DMSO 0, geranylgeraniol control 100; rescue of ATP level, % at 7.49 µM; actives 0.78% (n = 330,000); AID 602340, 2012;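 active = mean ATP rescue above about 67%, or every replicate alone reaching that limit, limit read from the data, passing the limit was not always enough; inconclusive = no clear call, values can overlap the other calls; inactive = mean under the limit and some replicate under it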;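 note: myotubes were challenged with 10 µM simvastatin during compound exposure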
LMP1 NFkB inh = EBV LMP1-driven NF-kappaB luciferase reporter inhibitors, primary screen, cell-based, luminescence, single point; AID 504558, 2011; LMP1-induced NF-kappaB luciferase reporter cells; inhibition, % at 12.5 µM; actives 0.69% (n = 350,000); in the data active = inhibition above about 41%; inconclusive = no clear call, values can overlap the other calls
esBAF inh = Bmi1 luciferase reporter increase in mESCs, primary screen, esBAF inhibitor project, mouse ES cells, Bmi1 luciferase knock-in, single point. 24 h; 100% = twice the neutral-well signal. reporter increase, % at 12.5 µM. actives 2% (n = 350,000); in the data active = activation above about 40%; inconclusive = no clear call, values can overlap the other calls;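 note: a rise in the Bmi1 reporter signal indicates esBAF inhibition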
Wnt act = Wnt/beta-catenin pathway activators, primary screen, cell-based, plate reader, single point | activation, % at 9.35 µM | Wnt/beta-catenin reporter cell assay, activator | actives 1.2% (n = 300,000); in the data active = activation above about 30%, passing the limit was not always enough; inconclusive = no clear call, values can overlap the other calls
TRPM1 prom inh = inhibitors of MITF-dependent TRPM1 promoter reporter, primary screen, cell-based, SK-MEL-5, single point, luciferase | SK-MEL-5 TRPM1 promoter luciferase, 24 h | inhibition, % at 12.5 µM | actives 0.83% (n = 330,000) | AID 488899, 2010;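 active = mean inhibition across replicates of 60% or more, whatever share of single replicates reaches that level; inconclusive = some that reach 60%, reason not given; inactive = mean inhibition across replicates below 60%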
Of the large screens only hits and unclear results are named; the others gave an inactive call.

CN1C(=O)c2cc(NC(=O)c3cccc(F)c3)ccc2OC[C@@H]2O[C@H](CC(=O)NCc3ccccc3Cl)CC[C@@H]21	none (no result: MITF act, LMP1 NFkB inh, Wnt act, TRPM1 prom inh)
O=C(O)c1cc(/C=C/c2ccc(N3CCOCC3)c([N+](=O)[O-])c2)nc2ccccc12	Wnt act 34.0 (no result: C2C12 statin, esBAF inh)
Cn1nnnc1Sc1ncnc2scc(-c3cccc(S(C)(=O)=O)c3)c12	LMP1 NFkB inh 47, TRPM1 prom inh 78
COc1ccc(CN(C)C[C@@H]2OCCCC[C@H](C)Oc3ccc(NC(=O)NC4CCCCC4)cc3C(=O)N([C@@H](C)CO)C[C@H]2C)cc1	none (no result: MITF act, C2C12 statin, LMP1 NFkB inh, Wnt act, TRPM1 prom inh)
Cc1nc2cc(-c3ccccc3)sc2c(=O)n1N	LMP1 NFkB inh 73.8, TRPM1 prom inh 89.5 (no result: C2C12 statin, esBAF inh)
CCN(CC)c1ccc2nc3ccccc3[n+](CC)c2c1	TRPM1 prom inh 67 (no result: MITF act, Wnt act)
CC(=O)Nc1ccc(S(=O)(=O)N2CCN(CC(=O)NC3CCCC3)CC2)cc1	none
CC(C)NC(=O)c1ccc2c3n(nc2c1)-c1ccc(Cl)cc1CO3	MITF act 102, esBAF inh 75, Wnt act 34
COC(=O)c1ccc2nc(-c3cccc(N)c3)cn2c1	LMP1 NFkB inh 61
Cc1cc(C(=O)NNc2c(Cl)cccc2Cl)no1	none
Clc1ccc(-c2cc3ccccc3nc2N2CCOCC2)cc1	none (no result: C2C12 statin, esBAF inh)
O=C(Nc1ccc(Cl)cc1[N+](=O)[O-])c1ccc2c(c1)OCCO2	esBAF inh inconclusive
O=[N+]([O-])c1ccc2nc(-c3ccccc3)n(OCc3ccc(Cl)cc3)c2c1	esBAF inh 62 (no result: MITF act, Wnt act)
CC(C)OC(=O)c1ccc(NC(=O)c2cncc(Br)c2)cc1	none (no result: C2C12 statin)
CC(C)(C)NCC(=O)N/N=C/c1ccc(OCc2ccccc2)cc1	MITF act 86.7 (no result: C2C12 statin, esBAF inh)
CNC[C@H](CC1CCCCC1)NC[C@H](CO)NCCc1cccc(C(F)(F)F)c1	none
O=C1COc2ccc(C(=O)COC(=O)c3ccccc3[N+](=O)[O-])cc2N1	esBAF inh 77
Cn1ccnc1SCc1cc(=O)[nH]c2ccccc12	none
CCn1cc(C(=O)Nc2ccccc2C(=O)OC)cn1	none (no result: MITF act, LMP1 NFkB inh, TRPM1 prom inh)
CCc1nc2sc3c(c2c(=O)n1N)CC(C)(C)OC3	none (no result: C2C12 statin, esBAF inh)
O=C(N/N=C/c1cccc(Cl)c1Cl)Nc1ccccc1	esBAF inh 50
CCCCCCC(=O)Oc1cccc(N2C(=O)C3CCCCC3C2=O)c1 (stereo unspecified)	none (no result: C2C12 statin, esBAF inh)
Cc1ccc(OCc2cc(C(=O)N3CCN(C)C[C@@H]3c3ccccc3)no2)cc1C	MITF act 113 (no result: C2C12 statin, esBAF inh)
Nc1ncnc2nc(SCC(=O)Nc3cccc(C(F)(F)F)c3)[nH]c12	none
Cc1ccc(N=Nc2c(N)n(-c3ccccc3)[nH]c2=O)cc1	esBAF inh 42 (no result: Wnt act)
CCN(CC)c1ccc(/C=N/Nc2nc(C)cc(=O)[nH]2)c(O)c1	LMP1 NFkB inh 61
O=C(Nc1cccc([N+](=O)[O-])c1)c1ccncc1	none (no result: C2C12 statin, esBAF inh, Wnt act)
COc1cccc(N2CCN(c3ncnc4c3[nH]c3ccc(F)cc34)CC2C)c1 (stereo unspecified)	LMP1 NFkB inh 70, TRPM1 prom inh 80 (no result: Wnt act)
CC(C)c1ccc(C(O)c2cnc(C(C)C)n2C)cc1 (stereo unspecified)	esBAF inh 72.9
Cc1ccc(C(=O)Nc2ncc(Cc3ccc(F)cc3)s2)o1	MITF act 144, Wnt act 65
Cc1cc2cc(C)c3nnc(SCC(=O)N4CCN(C(=O)c5ccco5)CC4)n3c2cc1C	none (no result: C2C12 statin, esBAF inh)
Cc1ccc(-c2cnc3c(c2)C(=O)N([C@@H](C)CO)C[C@H](C)[C@H](CN(C)C(=O)c2ccccc2)O3)cc1	none (no result: MITF act, LMP1 NFkB inh, Wnt act, TRPM1 prom inh)
CC(C)(C)c1ccc(C(=O)NCCc2ccccc2)cc1	MITF act inconclusive
CCOC(=O)C(=O)N(Nc1ccc(C)cc1)c1ccc(C)cc1	Wnt act 44 (no result: C2C12 statin, esBAF inh)
O=C(Cc1csc(N2CCOCC2)n1)N/N=C/c1ccc(O)c(O)c1O	none
Cn1nnnc1Sc1ncnc2scc(-c3ccc4c(c3)OCO4)c12	none
S=C(NCCc1ccccc1)Nc1ccc(Cl)cc1Cl	none (no result: C2C12 statin, esBAF inh, Wnt act)
COC(=O)Cc1[nH]n(-c2nc3ccccc3s2)c(=O)c1C(C)=Nc1ccc(C)cc1	LMP1 NFkB inh 82, TRPM1 prom inh 97 (no result: C2C12 statin, esBAF inh)
O=C(Nc1ccc(-c2nc3ccccc3s2)cc1)C1=COCCO1	LMP1 NFkB inh 72 (no result: C2C12 statin, esBAF inh, Wnt act)
Cn1c(-c2ccccc2)cc2ccccc21	none
COc1ccc2nc(NC(=O)c3ccccc3C(=O)O)sc2c1	none
Cn1cccc1C(=O)NC(=O)COC(=O)c1ccc(S(C)(=O)=O)cc1	none (no result: C2C12 statin, esBAF inh)
COC(=O)c1oc2ccc(OC)cc2c1N	none (no result: Wnt act)
O=C(/C=C\Nc1ccc(Br)cc1)c1cccnc1	Wnt act 38.3 (no result: C2C12 statin, esBAF inh)
Cc1cnc(C(=O)OCC(=O)Nc2cc(Cl)cc(Cl)c2)cn1	none
O=C(/C=C/c1ccc(Cl)cc1Cl)Nc1ccncc1	none (no result: C2C12 statin, esBAF inh)
COC(=O)CSC1=C(C#N)C(c2ccc3c(c2)OCO3)C2=C(CCCC2=O)N1 (stereo unspecified)	none (no result: Wnt act)
COCC(=O)OC1CCn2c1nc1c2C(=O)C(C)=C(NC(C)=O)C1=O (stereo unspecified)	LMP1 NFkB inh 87.5, TRPM1 prom inh 85.6 (no result: C2C12 statin, esBAF inh)
CCN(c1ccccc1)S(=O)(=O)c1cccc(C(=O)OCc2nc3sc(C)c(C)c3c(=O)[nH]2)c1	none (no result: C2C12 statin, esBAF inh)
CCc1ccccc1NC(=O)CN(C)C(=O)Cn1cnc2ccc(Cl)cc2c1=O	none
CCC(=O)Nc1cccc(NC(=S)NC(=O)c2ccc(Cl)cc2)c1	esBAF inh 61
Cc1ccc(C(=O)Nc2ccc3nc(C)sc3c2)s1	esBAF inh 58 (no result: Wnt act)
Cc1ccc(-c2cc(-c3ccc(F)cc3)nc(N)c2C#N)o1	none (no result: Wnt act)
Cc1ccc(NS(=O)(=O)c2ccc(-n3cccn3)cc2)cc1C	C2C12 statin 164.1
COc1cccc(C(=O)N(C)c2nnc(-c3ccncc3)s2)c1	C2C12 statin 82 (no result: Wnt act)
CC(=O)Nc1ccccc1C(=O)C(=O)Nc1ccc(C)c(F)c1	none (no result: C2C12 statin, esBAF inh)
C(#Cc1ccccc1)Cn1nnc2ccccc21	MITF act 86, esBAF inh 60 (no result: Wnt act)
CC(=O)c1ccc(Sc2nnnn2-c2ccccc2)c([N+](=O)[O-])c1	TRPM1 prom inh 63 (no result: C2C12 statin, esBAF inh, Wnt act)
O=C(Nc1ccc(F)cc1)c1ccc(C(=O)N2CCCC(O)C2)cc1 (stereo unspecified)	none
CC(/C=N/Nc1nc(C)cc(=O)[nH]1)=C\c1ccccc1	none
Cc1noc(C)c1NC(=O)Nc1cccc2c1O[C@H](CN(C)Cc1ccc3c(c1)OCO3)[C@H](C)CN([C@H](C)CO)C2=O	none (no result: MITF act, LMP1 NFkB inh, Wnt act, TRPM1 prom inh)
Cn1nnnc1Sc1ncnc2scc(-c3ccc(Cl)cc3)c12	TRPM1 prom inh 90
Brc1ccc2nc(-c3cccs3)c(NCC3CCCO3)n2c1 (stereo unspecified)	esBAF inh 60.4
COc1cc(-c2noc(C)c2/C=C/c2ccc(N)cc2)cc(OC)c1OC	TRPM1 prom inh 63.5
CC(=O)Nc1ccccc1NC(=O)c1ccccc1	none (no result: C2C12 statin, esBAF inh)
CCc1cccc(NC(=O)c2ccc(NS(=O)(=O)c3c(C)noc3C)cc2)c1	none (no result: Wnt act)
